60 molecules from PubChem BioAssay AID488847 (NMMLSC, 2010) can be followed below.

The campaign covered roughly 330,000 compounds. About 1,900 (0.58%) were called active. The sample holds actives, similar compounds and a random draw of the others, so the mix is not that of the screen.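 The calls were made as follows: active = inhibition of aptamer binding above 40%, roughly 3 SD of noise, on plates passing a quality check; inactive = the rest.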

For the test, the target named is Beta-adrenergic receptor kinase 1 (Homo sapiens) (UniProt P25098). The experiment in a line: compounds blocking aptamer binding on GRK2 – biochemical, human GRK2, bead flow cytometry, HTS, primary screen (AID 488847).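 Also: median bead fluorescence of bound FAM aptamer so fluorescent compounds give negative values.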 The following applies: FAM-aptamer displacement from GRK2, at 10 µM, hits give high values.
Sequence of Beta-adrenergic receptor kinase 1 (Homo sapiens) (P25098 whole entry, looked up): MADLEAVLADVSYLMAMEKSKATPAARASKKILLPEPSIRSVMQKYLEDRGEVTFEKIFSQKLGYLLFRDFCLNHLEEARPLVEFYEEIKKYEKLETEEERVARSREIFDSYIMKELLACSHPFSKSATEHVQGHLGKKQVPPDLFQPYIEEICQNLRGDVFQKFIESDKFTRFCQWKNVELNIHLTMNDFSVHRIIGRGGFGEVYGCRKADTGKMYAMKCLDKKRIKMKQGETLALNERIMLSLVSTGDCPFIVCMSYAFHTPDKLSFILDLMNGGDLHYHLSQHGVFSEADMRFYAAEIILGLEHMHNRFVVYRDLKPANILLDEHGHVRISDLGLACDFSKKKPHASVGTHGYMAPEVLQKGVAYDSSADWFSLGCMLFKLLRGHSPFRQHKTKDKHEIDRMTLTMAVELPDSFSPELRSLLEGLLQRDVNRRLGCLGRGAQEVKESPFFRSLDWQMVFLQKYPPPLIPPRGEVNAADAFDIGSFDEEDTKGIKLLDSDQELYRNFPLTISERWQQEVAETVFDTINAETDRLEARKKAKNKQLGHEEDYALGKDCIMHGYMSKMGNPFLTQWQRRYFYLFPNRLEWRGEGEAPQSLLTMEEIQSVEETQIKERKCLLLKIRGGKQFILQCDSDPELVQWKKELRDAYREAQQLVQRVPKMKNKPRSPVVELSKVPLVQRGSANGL
Take `Cc1nn(CC(=O)NCc2ccccn2)c(C)c1[N+](=O)[O-]`: the inhibition of aptamer binding is 1% (inactive).
Turning to `CCC1Oc2ccccc2N(CC(=O)NCCCN2CCN(CC)CC2)C1=O` (stereo not given), the inhibition of aptamer binding is 0% (inactive).
In the case of `OCCC1CN(Cc2ccc(Oc3ncccn3)cc2)CCN1CCc1ccccc1` (stereo not given), the inhibition of aptamer binding was 0% (inactive).
The result for `Cc1cccc(N(C(=O)c2sc(C)nc2C)C(C(=O)NCC2CCCO2)c2ccccc2)c1` (stereo not given) reads 1% (inactive).
In the case of `CCC(C)(C)N=C(NC#N)Nc1cccnc1`, the inhibition of aptamer binding was 0% (inactive).
The result for `COc1ccc(-c2ocnc2C(=O)Nc2ccc3c(c2)CCC3)cc1` reads 8% (inactive); that for `O=C(OCc1nnc(-c2ccccc2)o1)c1cc(=O)[nH]c2ccccc12`, 3% (inactive).
As to `CCN1C(=O)[C@H]2[C@@H](c3ccc(SC4CCCCC4)c(OC)c3)N[C@@](Cc3ccccc3)(C(=O)OC)[C@H]2C1=O`, the inhibition of aptamer binding was 0% (inactive).
The figure for `O=C(NCc1cccc(Cl)c1)C1CCN(c2nnc(N3CCCC3=O)s2)CC1` is 0% (inactive).
The result for `O=C(ON=C1CCN(S(=O)(=O)c2ccccc2)CC1)c1ccc(Cl)cc1` reads 1% (inactive); that for `COc1ccc(C2C(C#N)=C(N)Oc3cc(N)ccc32)cc1OC` (stereo not given), 0% (inactive).
With `COC(=O)N/N=C/c1ccc(/C=N/NC(=O)OC)cc1`, the inhibition of aptamer binding was 87% (active).
With `COCCN(C(=O)c1ccccc1F)c1c(N)n(Cc2ccccc2)c(=O)[nH]c1=O`, the inhibition of aptamer binding was 2% (inactive).
The figure for `O=C(CSc1nc2ccccc2c(=O)n1-c1ccc(F)cc1)NC1CC1` is 0% (inactive); for `CCOC(=O)c1ccc(NC(=O)c2c(NCc3ccccc3)[nH]c(=O)[nH]c2=O)cc1` it is 5% (inactive); for `CN(CC(=O)Nc1ccc(Cl)c(C(F)(F)F)c1)C(=O)CCC(=O)c1ccccc1` it is 1% (inactive).
For the molecule `CC(=O)c1c(C)[nH]c(C(=O)N2CCN(S(=O)(=O)c3ccc(F)c(F)c3)CC2)c1C`, the inhibition of aptamer binding is 1% (inactive).
Turning to `CC1(c2ccccc2)CC(C)(C)N(C(=O)c2cc([N+](=O)[O-])cc([N+](=O)[O-])c2)c2ccccc21` (stereo not given), the inhibition of aptamer binding is 0% (inactive).
Take `CCc1ccc2oc(=O)cc(CN3CCCCC3C)c2c1` (stereo not given): the inhibition of aptamer binding was 0% (inactive).
For `CC[N+](C)(CC)CCC[n+]1c(-c2ccccc2)c2cc(N)ccc2c2ccc(N)cc21`, the inhibition of aptamer binding is 62% (active).
`COCCCNC(=O)CN1CCN(Cc2ccccc2Cl)C1=O`: the inhibition of aptamer binding was 4% (inactive).
The figure for `CC(C)(C)NC(=O)Cn1nnc(-c2ccccc2Cl)n1` is 2% (inactive); for `CCOc1ccccc1C(=O)NCc1ccco1` it is 50% (active); for `CCCCn1c(SCC(=O)N2CCOCC2)nc2c1c(=O)n(C)c(=O)n2C` it is 0% (inactive).
Take `Cc1ccc(OCCNC(=O)CCNS(=O)(=O)c2ccc(Br)cc2)cc1`: the inhibition of aptamer binding was 1% (inactive).
Regarding `CC(=O)N1CCc2cc(Br)cc(S(=O)(=O)CCC(=O)Nc3c(C)n(C)n(-c4ccccc4)c3=O)c21`, the inhibition of aptamer binding is 0% (inactive).
As for `C=CCSc1nc2c(c(=O)[nH]1)C(C(C)C)C(C#N)=C(N)O2` (stereo not given), the inhibition of aptamer binding is 2% (inactive).
For `CCCc1noc2c1/C(=N\O)CCC2`, the inhibition of aptamer binding is 0% (inactive).
Turning to `CN(Cc1ccccc1)C(=O)c1cccc(C(=O)N(C)Cc2ccccc2)c1`, the inhibition of aptamer binding was 49% (active).
Regarding `OC(COc1ccc2c(c1)CCC2)CN1CCN(c2cccc(Cl)c2)CC1` (stereo not given), the inhibition of aptamer binding was 0% (inactive).
Consider `Cn1c(N2CCOCC2)c(C=O)c2ccccc21`, for which the inhibition of aptamer binding was 0% (inactive).
As for `Cc1nn(C)c(Cl)c1CN1CCC(n2nccc2NC(=O)C2CCCC2)CC1`, the inhibition of aptamer binding is 4% (inactive).
The figure for `O=C(CCNC(=O)c1ccccc1)NN=Cc1ccc(Br)o1` is 58% (active); for `Cc1ccc(NC(=O)COC(=O)CNC(=O)c2ccc(Cl)cc2Cl)cc1S(=O)(=O)N1CCOCC1` it is 2% (inactive); for `CC[C@@H](C)[C@@H]1CN([C@@H](C)CN2CCC[C@H]2CN2C(N)=NC[C@H]2C(C)C)C(=N)N1CCc1ccc(Cl)c(Cl)c1` it is 0% (inactive).
The result for `Cc1nnc(SCC(=O)N2c3ccccc3C(C)(c3ccc(Cl)cc3)CC2(C)C)s1` (stereo not given) reads 72% (active).
The figure for `COc1ccc(NC(=O)COc2ccc(C(=O)OCC(=O)N(C)C3CCS(=O)(=O)C3)cc2OC)cc1` (stereo not given) is 3% (inactive); for `CCn1c(CNC(=O)c2ccccc2)nnc1SCC(=O)N1CCN(c2ccccc2)CC1` it is 0% (inactive).
Take `NC(=O)c1nnsc1-c1ccc(-c2snnc2C(N)=O)cc1`: the inhibition of aptamer binding was 1% (inactive).
Regarding `O=c1[nH]c(CCl)nc2cc(-c3ccc(Cl)cc3)sc12`, the inhibition of aptamer binding was 0% (inactive).
Regarding `CCN1/C(=C\c2ccc3ccccc3[n+]2CC)Sc2cc(C)ccc21`, the inhibition of aptamer binding was 96% (active).
With `CCOC(=O)C1=C(N)N(c2ccc(C)cc2)C2=C(C(=O)CCC2)C1c1cccs1` (stereo not given), the inhibition of aptamer binding was 45% (active).
Regarding `O=[N+]([O-])c1cccc2ncccc12`, the inhibition of aptamer binding is 4% (inactive).
For `O=C(c1noc2c1CCCC2)N1CCc2ccccc2C1`, the inhibition of aptamer binding is 0% (inactive).
The figure for `COc1cc(NC(=O)c2[nH]cnc2C(N)=O)cc(C(=O)Nc2cccc(C(F)(F)F)c2)c1` is 0% (inactive).
The figure for `CCC1(C(=O)c2ccccc2)C(c2cccc([N+](=O)[O-])c2)C1(C(=O)OC)C(=O)OC` (stereo not given) is 0% (inactive); for `COc1cccc(OC)c1C(=O)Nc1ccc(Cc2ccncc2)cc1` it is 55% (active); for `Cc1cc2c(cc1S(=O)(=O)CCC(=O)NCc1ccccc1)OCC(=O)N2` it is 2% (inactive).
In the case of `Cc1ccc(S(=O)(=O)C2(S(=O)(=O)c3ccc(C)cc3)CCCC2)cc1`, the inhibition of aptamer binding is 0% (inactive).
The result for `O=C(C1CCC1)N1CCc2cc(S(=O)(=O)NCc3cccnc3)ccc21` reads 0% (inactive).
Regarding `CC(Sc1cccc[n+]1[O-])C(=O)Nc1cccc(S(=O)(=O)N2CCOCC2)c1` (stereo not given), the inhibition of aptamer binding is 1% (inactive).
The result for `Cc1ccc(C(CNC(=O)Nc2cccc(C)c2)N2CCN(C)CC2)cc1` (stereo not given) reads 53% (active).
The figure for `CCSc1nc(O)c(C(c2cccc(OC)c2)c2c(O)nc(SCC)[nH]c2=O)c(=O)[nH]1` is 9% (inactive).
As to `Cc1cc(OCC(=O)N(C)c2c(N)n(Cc3ccccc3)c(=O)[nH]c2=O)c(C(C)C)cc1Cl`, the inhibition of aptamer binding is 1% (inactive).
The figure for `C=CC[C@@H](CC(=O)N[C@H](CO)Cc1ccccc1)C(=O)N[C@H](C)COC(=O)[C@@H](CC=C)Cc1ccc(F)cc1` is 26% (inactive).
The result for `Cc1ccc(OCC(=O)Oc2ccccc2[N+](=O)[O-])cc1` reads 1% (inactive); that for `COC(=O)c1ccc(C)c(NC(=O)C2CC(=O)N(C3CCCC(C)C3C)C2)c1` (stereo not given), 63% (active); that for `COc1ccccc1S(=O)(=O)c1c(C)cc(C)[nH]c1=O`, 1% (inactive).
Take `CC(C)CN(C(=O)c1cccc(S(=O)(=O)N2CCCCC2)c1)C1CCS(=O)(=O)C1` (stereo not given): the inhibition of aptamer binding is 92% (active).
As to `O=C(CNC(=O)COc1ccccc1)NCCc1ccccn1`, the inhibition of aptamer binding was 0% (inactive).
